In the library only some 2.1% were active in any assay of this set; here they are far more common.
ROS inducer = inducers of reactive oxygen species in cancer cells. ROS induction (% of piperlongumine), % at 10 µM. U2OS ROS induction, H2DCF-DA fluorescence. AID 624156. 46,000 tested, 2% active; in the data active means ROS induction above about 79%, passing the limit was not always enough;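 further: 0% = DMSO vehicle median and 100% = reference compound median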
YB-1 expression = YB-1 expression inhibition | 30,000 tested, 0.37% active | AID 434959 | delta delta Cp (YB-1 minus CDIP) (concentration not given with the values) | U2OS, qRT-PCR YB-1 vs CDIP delta delta Cp, 16 h; stronger effect = higher value; zero = DMSO, each unit about twofold;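 active means delta delta Cp rounded down to an integer at or above 3, about 3 SD of DMSO wells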;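 further: higher means less YB-1 transcript or more CDIP transcript relative to DMSO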
Starred values were filed as active, the others as inactive.

What do the screens show for `C[C@@H]1CCCCO[C@@H](CN(C)C(=O)Nc2ccccc2)[C@@H](C)CN([C@H](C)CO)C(=O)c2cc(NC(=O)CCC(F)(F)F)ccc2O1`?
ROS inducer: 95*; YB-1 expression: -0.41

How did CCOc1ccc(NC(=O)CN2CCCc3ccccc32)cc1 do in these assays?
ROS inducer: -6

Results for C/C=C/[C@H](CCn1cc([C@H](O)c2ccccc2)nn1)[Si](C)(C)c1ccc(OC)cc1 ?
ROS inducer: 110*; YB-1 expression: 0.028

What do the screens show for `CCN(CC)C(=S)Sc1ncnc2sc3c(c12)CCCC3`?
ROS inducer: 92*; YB-1 expression: -0.089

Results for CSCCC(C(=O)O)N1C(=O)/C(=C/c2cccnc2)SC1=S (centres undefined) ?
ROS inducer: -19

What do the screens show for `Cc1ccc(S(=O)(=O)N(C)C[C@@H]2Oc3ccc(NS(=O)(=O)c4ccc(Cl)cc4)cc3CC(=O)N([C@H](C)CO)C[C@H]2C)cc1`?
ROS inducer: 14; YB-1 expression: -0.08

How did COc1cc(CN(C)Cc2cccc3ccccc23)c([N+](=O)[O-])cc1OC do in these assays?
ROS inducer: 133*

Results for C[C@@H]1CN([C@@H](C)CO)C(=O)c2cc(NS(=O)(=O)c3cn(C)cn3)ccc2O[C@@H]1CN(C)S(=O)(=O)c1ccccc1 ?
ROS inducer: -1; YB-1 expression: 0.14

Results for C[C@H]1CN([C@@H](C)CO)C(=O)Cc2cc(NC(=O)Nc3ccccc3)ccc2O[C@@H]1CN(C)Cc1ccc(Oc2ccccc2)cc1 ?
ROS inducer: 21; YB-1 expression: 0.017

How did COCCOC(=O)N1C(=O)[C@@]2(c3ccccc31)[C@H](C(=O)N1CCN(c3ncccn3)CC1)[C@H]1C(=O)O[C@H](c3ccccc3)[C@H](c3ccccc3)N1[C@@H]2c1ccc(OCCO)cc1 do in these assays?
ROS inducer: 105*; YB-1 expression: 0.12

How did C[C@@H]1CCCCO[C@@H](CN(C)C)[C@@H](C)CN([C@H](C)CO)C(=O)c2cc(NC(=O)Nc3ccc(C(F)(F)F)cc3)ccc2O1 do in these assays?
ROS inducer: 5; YB-1 expression: -0.11

How did Cc1noc(C)c1S(=O)(=O)N(C)C[C@@H]1Oc2c(NC(=O)c3cnccn3)cccc2C(=O)N([C@H](C)CO)C[C@@H]1C do in these assays?
ROS inducer: -7; YB-1 expression: -1

What do the screens show for `c1ccc(Cn2ccnc2SCc2nnc(-c3ccccc3)o2)cc1`?
ROS inducer: 105*

What do the screens show for `CCOC(=O)c1cnc2cc(C(F)(F)F)ccc2c1N(C)Cc1ccccc1`?
ROS inducer: 62; YB-1 expression: 0.71

Results for C[C@@H]1CN([C@@H](C)CO)C(=O)c2cc(NC(=O)Nc3ccc4c(c3)OCO4)ccc2O[C@H]1CN(C)Cc1ccc(C(F)(F)F)cc1 ?
ROS inducer: 6; YB-1 expression: 0.072

How did C[C@@H]1CCCCO[C@@H](CN(C)S(=O)(=O)c2ccc(Cl)cc2)[C@@H](C)CN([C@H](C)CO)C(=O)c2cc(NC(=O)NC3CCCCC3)ccc2O1 do in these assays?
ROS inducer: 32; YB-1 expression: 0.21

What do the screens show for `N#Cc1c(-c2ccccc2)cc(-c2cccs2)nc1SCS(=O)Cc1ccccc1` (centres undefined)?
ROS inducer: 108*

How did CC(C)NC(=O)N(C)C[C@@H]1Oc2ncc(-c3cc4ccccc4o3)cc2C(=O)N([C@H](C)CO)C[C@@H]1C do in these assays?
ROS inducer: -6; YB-1 expression: -0.21

What do the screens show for `O=C(N/N=C/c1ccc([N+](=O)[O-])c(O)c1)c1ccccn1`?
ROS inducer: 12; YB-1 expression: 0.023

What do the screens show for `COc1ccc(C)cc1NC(=O)CSc1nnc(-c2ccc(C(C)(C)C)cc2)n1C`?
ROS inducer: 93*

What do the screens show for `O=C(c1ccc(Br)cc1)c1cc2c(cc1Br)OCCCO2`?
ROS inducer: 131*; YB-1 expression: -0.48

Results for C[C@@H]1CN([C@H](C)CO)C(=O)c2cc(NC(=O)Cc3cn(C)c4ccccc34)ccc2O[C@H]1CN(C)Cc1ccc2c(c1)OCO2 ?
ROS inducer: 16; YB-1 expression: -0.54

What do the screens show for `O=C1O[C@@H](c2ccccc2)[C@@H](c2ccccc2)N2[C@@H](c3ccc(OCCO)cc3)[C@]3(C(=O)Nc4ccc(C#CC5=CCCCC5)cc43)[C@@H](C(=O)N3CCN(c4ncccn4)CC3)[C@H]12`?
ROS inducer: 55; YB-1 expression: -0.089

Results for CO[C@H]1O[C@H](CO)[C@@H](OC(=O)Nc2cccc(F)c2)[C@@H]2OC(=O)[C@@H](Cc3ccccc3)C/C=C/C[C@H](Cc3ccccc3)C(=O)O[C@@H]12 ?
ROS inducer: 19; YB-1 expression: -0.4

Results for CC(=O)c1ccc(NC(=O)CSc2nc(O)c(-c3ccccc3)c(=O)[nH]2)cc1 ?
ROS inducer: 0

What do the screens show for `C[C@H](CO)N1C[C@H](C)[C@H](CN(C)CC2CC2)Oc2ccc(NC(=O)C3CC3)cc2C1=O`?
ROS inducer: 2; YB-1 expression: 0.15

How did C[C@@H]1CN([C@@H](C)CO)C(=O)c2cc(NC(=O)Cc3cn(C)c4ccccc34)ccc2O[C@H]1CN(C)Cc1ccc(-c2ccccc2)cc1 do in these assays?
ROS inducer: 6; YB-1 expression: 0.11

How did COCCOC(=O)N1C(=O)[C@@]2(c3cc(C#CC4=CCCCC4)ccc31)[C@H](c1ccc(OCCO)cc1)N1[C@H](c3ccccc3)[C@H](c3ccccc3)OC(=O)[C@H]1[C@@H]2C(=O)N1CCc2cc(OC)c(OC)cc2C1 do in these assays?
ROS inducer: 39; YB-1 expression: -0.021

What do the screens show for `CN(C)/C=N/c1nnc(SCC(=O)c2ccc(F)cc2)s1`?
ROS inducer: -7
